Compound activity from PubChem BioAssay.
The list is not random: actives were taken first. Their share in the collection is about 3.6%.
FUS suppressor: FUS proteinopathy suppression in yeast. S. cerevisiae FUS-expressing, growth rescue, OD600, 24 h. AID 1347120. Potency, µM (series often up to 76.6 µM), usual class: activators. 0.24% of 390,000 active;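 further: plate controls were DMSO vehicle for no effect and reference control for full effect; nearly all actives have a fitted effect of over 55% in size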
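Yeast FUS proteinopathy model; galactose-induced FUS (2%), starting OD 0.005. Cpds in dilution series, 24hr, 30C, 99% humidity. Abs 600 nm growth. Pos ctrl CP55940 (top 92uM final); neg ctrl DMSO.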
ClpP mod: qHTS Assay for Activators of ClpP; 1.9% of 340,000 active; ATP-dependent Clp protease proteolytic subunit (Bacillus subtilis (strain 168)), P80244; purified B. subtilis ClpP, FRET peptide cleavage, 20 min; Potency, µM (titrated, usually from 57.5 µM), inactives show top-dose activity change, negative = active; active means well fitted falling curve with a large enough effect; inconclusive means small, poorly fitted or top-dose-only effect; inactive means no such curve, though single readings can be large or run the other way; further: the source files actives as falling curves though it sought activators and does not explain the sign; nearly all actives have a fitted effect of over 65% in size
Target sequence (P80244 whole entry, looked up): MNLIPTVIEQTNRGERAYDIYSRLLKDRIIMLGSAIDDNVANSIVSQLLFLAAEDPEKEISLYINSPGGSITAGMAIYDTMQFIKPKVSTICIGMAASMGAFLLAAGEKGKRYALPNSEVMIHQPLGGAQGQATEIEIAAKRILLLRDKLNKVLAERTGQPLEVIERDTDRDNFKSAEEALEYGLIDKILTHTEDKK
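Purified B. subtilis ClpP, 10 microg/mL final in Tris/HCl pH8 with KCl, BSA, glycerol and Tween-20, cleaved an Abz/nitrotyrosine-quenched decapeptide. Fluorescence (ex 320, em 430) was read at 0 and 20 min at room temperature. Delta was normalized to 5.8 microM ADEP and DMSO/no-enzyme controls.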
TDP-43 yeast inh: TDP-43 toxicity inhibition in yeast; Potency, µM (top dose mostly 46.1 µM), for the others: at the top dose growth rescue (activation), usual class: activators; 1.8% of 410,000 active; TDP-43 expressing yeast growth rescue, BacTiter-Glo, 24 h; further: % of control where 0% means no effect; nearly all actives have a fitted effect of over 50% in size
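Growth rescue of TDP-43-toxic yeast measured as ATP luminescence (BacTiter-Glo). Cells grown to mid-log in raffinose, induced in galactose at OD600=0.02, exposed to compound 24 hr at 30 deg C.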
Abeta rescue: A-beta toxicity reversal in yeast; Potency, µM (highest dose often 46.1 µM), most hits filed as activators; yeast expressing A-beta42, growth rescue, OD600, 48 h; response scale: 0% DMSO, 100% iron-clioquinol control; 0.063% of 410,000 active; AID 1347071; further: nearly all actives have a fitted effect of over 55% in size
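Yeast growth medium received pinned compounds, then yeast cells expressing toxic A-beta were added; plates incubated at 30 C for 48 hr. Growth read as absorbance at 600 nm, normalized to DMSO and equimolar FeCl3 plus clioquinol controls.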
Mm-Cpn inhibitor: inhibitors of Methanococcus maripaludis chaperonin TRiC (MmCpn). Potency, µM (series often up to 76.9 µM), for the others: top-dose activity, negative = inhibition, usual class: inhibitors. 0.031% of 330,000 active. purified Mm-Cpn ATPase, ADP Transcreener TR-FRET; further: on the % scale 0 is the no-effect control and ±100 the full control effect; nearly all actives have a fitted effect of over 80% in size
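Inhibition of chaperonin ATP hydrolysis is measured as reduced ADP production, detected by competitive TR-FRET in which signal falls with ADP. Final enzyme 25 nM and ATP 10 uM, reacted 30 min at 37°C.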
aSyn yeast inh: inhibitors of alpha-synuclein toxicity in yeast; Yeast expressing alpha-synuclein, growth rescue, BacTiter-Glo, 24 h; Potency, µM (series often up to 46.1 µM), for the others: at the highest dose growth rescue (activation), hits mostly activators; 0.14% of 370,000 active; further: % of control where 0% means no effect; nearly all actives have a fitted effect of over 65% in size
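Rescue of yeast growth: cells expressing toxic alpha-synuclein, induced in galactose at OD600 0.02, incubated with compound 24 h at 30 C. ATP luminescence quantified growth; inhibitors of toxicity appear as activators.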
The depositor's hits bear a star; i = inactive; ? = inconclusive; nt = not tested or not shown; [ ] = dose if it differs, or a comment. Unless noted, the call rests on the fitted dose curve; in most records, active means well fitted curve in the direction sought with a large enough effect; inconclusive means small, poorly fitted or top-dose-only effect, or another doubt; inactive means no such curve, though single readings can be large; an effect the other way counts as inactive or inconclusive. Potency means the concentration at half of the fitted maximal effect.

SMILES	FUS suppressor	ClpP mod	TDP-43 yeast inh	Abeta rescue	Mm-Cpn inhibitor	aSyn yeast inh
CCC(c1nnnn1-c1ccc2c(c1)OCCO2)N1CCN(c2ncccc2C(F)(F)F)CC1 (stereo not given)	?	?	13µM*	i	nt	?
CSc1ccc2nnc(-c3ccc(C)cc3)n2n1	nt	-17%	nt	nt	nt	8%
COc1ccc(Cl)cc1Nc1nc2ccc(C(=O)c3ccccc3)cc2n2cnnc12	i	0%	19%	i	nt	nt
COc1cnc(-c2ccccn2)nc1Oc1ccccc1Cl	i	-3%	0%	i	1%	4%
O=C(COc1ccc([N+](=O)[O-])cc1)Nc1cc(S(=O)(=O)N2CCCCC2)ccc1N1CCCCC1	i	-2%	?	i	1%	-1%
O=c1[nH][nH]c2c1[C@H](c1ccc(F)cc1)O[C@H](CCC(F)(F)F)C2	i	-6%	20µM*	i	nt	?
COc1cc2cncnc2cc1OCCCCC(N)=O	nt	-24%	nt	nt	nt	-1%
Cc1cc(N)ccc1-n1c(C)ccc1C	nt	32µM*	0%	i	-2%	2%
Nc1c(C(=O)NC2CC2)c2nc3ccccc3nc2n1-c1ccc2c(c1)OCO2	i	32µM*	13%	i	-1%	-12%
COC(=O)c1cc(-c2c(C)oc3cc(OC)ccc3c2=O)c(C)o1	i	1%	-13%	i	4%	-31%
COc1ccccc1[C@H]1C(c2cccc(Cl)c2)=NN(c2ccccc2)[C@@H]1CO	?	4%	20µM*	i	?	-1%
CCN1CCCC1CN(Cc1cc2cc(C)ccc2[nH]c1=O)C(=O)Nc1ccccc1OC (stereo not given)	22µM*	-8%	-6%	i	1%	-1%
CCC(C)NC(=O)CCCCCn1c(=O)[nH]c2cc(OC)c(OC)cc2c1=O (stereo not given)	i	28µM*	4%	i	-3%	nt
CCc1nc(Nc2cccc(O)c2)c2oc3ccccc3c2n1	i	-11%	10%	i	-2%	4%
COc1cc(-c2nnc(-c3ccc(N4CCOCC4)cc3)o2)cc(OC)c1OC	i	25µM*	-17%	i	-1%	0%
O=C(Nc1cccc(-c2nnc(-c3ccco3)o2)c1)C(c1ccccc1)c1ccccc1	i	11µM*	-17%	i	-1%	-3%
C/C(=N\NC(=O)c1ccc(O)cc1)c1ccc(NC(=O)Cc2ccccc2)cc1	i	-2%	6%	i	2%	-2%
CC(=O)C1=C(C)OC(N)=C(C#N)C1c1cc2cccc(C)c2nc1Cl (stereo not given)	i	?	-19%	i	-1%	10%
CCc1nnc(NC(=O)CSc2nc3c([nH]c4ccccc43)c(=O)n2-c2ccc(OC)cc2)s1	i	?	32%	i	nt	nt
COc1ccc(C2Nc3ccccc3C(=O)N2Cc2ccncc2)cc1COc1ccc(NC(C)=O)cc1 (stereo not given)	i	nt	nt	nt	nt	nt
O=C(OCc1ccc(C(=O)c2ccccc2)cc1)c1cccc(-c2nnc(-c3ccccc3)o2)c1	i	-2%	-16%	i	1%	-15%
CCOc1ccc(-c2noc(CSc3nnc(Cc4ccccc4)n3-c3cccc(C)c3)n2)cc1	i	-1%	5%	i	nt	nt
COc1ccccc1CNC(=O)Nc1ccc2c(c1)N(C)C(=O)c1ccccc1S2	?	-3%	19%	i	nt	nt
COc1ccc(C2c3[nH]c4ccc(OC)cc4c3CCN2C(=O)Nc2ccccc2)cc1 (stereo not given)	?	-27%	20µM*	i	nt	nt
Cc1ccc(S(=O)(=O)NCCc2csc(-c3ccc(Cl)cc3)n2)cc1	i	-24%	20µM*	?	nt	nt
SMILES	FUS suppressor	ClpP mod	TDP-43 yeast inh	Abeta rescue	Mm-Cpn inhibitor	aSyn yeast inh
O=C(Nc1ccc(Cl)cc1)C1CCN(S(=O)(=O)c2ccc(Br)s2)CC1	i	0%	14%	i	nt	nt
COc1ccc(-c2cn3c(n2)sc2cc(C(=O)NC4CCCCC4)ccc23)cc1	i	?	17%	i	nt	nt
C=C(Cl)COc1cc(C)cc2oc(=O)cc(CC)c12	i	32µM*	0%	i	0%	0%
O=C(Nc1ccc2c(c1)OCO2)c1cc(C2CCCCN2C(=O)c2ccc3ccccc3c2)on1 (stereo not given)	35µM*	-18%	20%	i	nt	4%
COc1ccc(CNC(=O)c2ccc3nc(C(C)C)oc3c2)cc1OC	?	-18%	17%	i	nt	nt
O=C1OC(c2cccc3c(F)cccc23)c2ccccc21 (stereo not given)	i	-9%	20µM*	i	nt	8%
O=C(/C=C/c1cn(-c2ccccc2)nc1-c1cccnc1)c1ccco1	i	0%	13µM*	i	0%	5%
Cc1ccc(SCCN2CCC(NC(=O)OCc3ccccc3)CCC2=O)cc1 (stereo not given)	?	1%	13%	i	0%	0%
Cc1cccc(C)c1NC(=O)C1C(c2ccc3c(c2)OCO3)=Nc2ccccc2N1C(=O)c1ccccc1 (stereo not given)	i	-15%	?	i	nt	3%
CCSC1=NC2(CCCCC2)Nc2sc3c(c21)CCCC3	35µM*	-9%	29%	i	-4%	3%
Cc1cc2cc(C(=O)N3CCc4c([nH]c5ccccc45)C3c3ccccn3)ccc2o1 (stereo not given)	?	-2%	25µM*	i	1%	?
O=S1(=O)c2ccc(N3CCC[C@H]3CO)cc2O[C@H]2CCN1C2	i	nt	nt	nt	nt	nt
OC(c1ccc(F)c(F)c1)c1nc(-c2ccc3c(c2)OCO3)cs1 (stereo not given)	i	0%	22µM*	i	nt	?
COCc1c(Br)c(C)[nH]c(=O)c1C#N	i	14µM*	-2%	i	-1%	0%
Cc1ccc(C(=O)OCC(=O)N2CCC(c3ccccc3)=N2)c(C)c1	i	nt	-9%	i	-1%	5%
N#Cc1ccc2c(c1)C[C@]1(CCCCN3C(=O)c4ccccc4C3=O)Oc3c(c(=O)oc4ccccc34)C2O1	nt	nt	nt	nt	-4%[15.4 µM]	nt
CCCCSc1ccc2nc(-c3ccc(C#N)cc3)cn2c1	i	?	11µM*	i	-2%	-12%
CC(C)=CC(=O)Nc1ccc(OCc2ccccc2)cc1	i	nt	13µM*	i	0%	-21%
CC(=O)c1ccc(NC(=O)CSc2cn(CC(=O)N3CCCCC3)c3ccccc23)cc1	i	0%	15%	i	nt	nt
COc1ccc(-c2nc3ccc(C(=O)NCc4ccccc4)cc3nc2-c2ccc(OC)cc2)cc1	i	?	12%	i	nt	nt
CNC(=S)N(CCc1ccccc1)Cc1cc2cc(OC)c(OC)cc2[nH]c1=O	nt	35µM*	6%	i	0%	-1%
CCc1ccccc1OCC(=O)Nc1ccc(F)c(S(=O)(=O)N2CCOCC2)c1	i	-2%	16µM*	i	1%	7%
